About 3,100 (0.84%) of roughly 370,000 compounds were called active. Many of the other results were omitted from the sample, so actives are more common in it than they were. A number with no mark means an inactive call. No stated cut-off is given here; in the data, active means inhibition above about 9.5%; inactive means the rest.
Target: 1-phosphatidylinositol 4,5-bisphosphate phosphodiesterase gamma-1 (Homo sapiens) (UniProt P19174)
Experiment: blockers of human PLCG1 activity – biochemical, fluorescence, purified enzyme, primary screen (AID 720700)
Conditions: purified PLC-gamma1, fluorogenic substrate, at 12.2 µM, active compounds read high

Sequence of 1-phosphatidylinositol 4,5-bisphosphate phosphodiesterase gamma-1 (Homo sapiens) (P19174 whole entry, looked up): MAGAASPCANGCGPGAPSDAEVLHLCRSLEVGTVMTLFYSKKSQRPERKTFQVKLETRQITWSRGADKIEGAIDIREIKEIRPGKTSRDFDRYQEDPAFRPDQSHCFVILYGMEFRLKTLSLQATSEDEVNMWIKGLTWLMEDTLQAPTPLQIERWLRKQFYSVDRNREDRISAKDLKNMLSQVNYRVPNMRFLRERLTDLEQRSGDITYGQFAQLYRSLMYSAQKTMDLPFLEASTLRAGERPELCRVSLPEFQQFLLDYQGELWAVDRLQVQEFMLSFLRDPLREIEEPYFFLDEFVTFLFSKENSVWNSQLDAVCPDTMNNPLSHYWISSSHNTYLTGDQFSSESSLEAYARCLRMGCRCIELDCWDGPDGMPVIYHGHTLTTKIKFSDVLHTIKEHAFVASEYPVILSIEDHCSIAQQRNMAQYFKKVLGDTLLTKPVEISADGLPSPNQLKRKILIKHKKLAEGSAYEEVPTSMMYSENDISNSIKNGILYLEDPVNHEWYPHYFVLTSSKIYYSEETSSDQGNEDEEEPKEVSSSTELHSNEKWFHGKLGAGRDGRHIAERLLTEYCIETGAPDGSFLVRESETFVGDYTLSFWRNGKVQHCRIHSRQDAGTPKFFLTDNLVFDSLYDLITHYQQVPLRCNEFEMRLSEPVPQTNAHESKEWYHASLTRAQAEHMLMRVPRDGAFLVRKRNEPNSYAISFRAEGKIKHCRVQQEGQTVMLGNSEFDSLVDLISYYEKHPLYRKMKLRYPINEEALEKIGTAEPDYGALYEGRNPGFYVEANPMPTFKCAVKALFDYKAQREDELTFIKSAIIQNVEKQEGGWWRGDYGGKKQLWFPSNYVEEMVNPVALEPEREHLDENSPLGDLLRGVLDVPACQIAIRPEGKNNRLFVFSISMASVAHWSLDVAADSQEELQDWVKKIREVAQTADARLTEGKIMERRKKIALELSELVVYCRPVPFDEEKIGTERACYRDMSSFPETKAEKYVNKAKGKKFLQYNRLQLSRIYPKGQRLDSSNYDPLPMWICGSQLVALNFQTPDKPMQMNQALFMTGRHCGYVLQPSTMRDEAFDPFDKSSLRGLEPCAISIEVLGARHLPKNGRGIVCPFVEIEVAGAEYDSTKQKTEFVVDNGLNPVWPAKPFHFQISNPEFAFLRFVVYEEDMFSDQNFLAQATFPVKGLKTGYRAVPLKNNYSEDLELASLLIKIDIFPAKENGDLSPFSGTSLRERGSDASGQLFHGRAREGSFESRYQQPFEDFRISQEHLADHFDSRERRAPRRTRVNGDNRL

| Compound | inhibition |
| --- | --- |
| O=C1CC(c2ccc3c(c2)OCO3)N=C2N(CC3CC3)C/C(=C/c3ccccc3)N12 (configuration not stated) | -5.26% |
| Cc1ccc(-c2c(C)n([O-])c3c([n+]2=O)CCC3)cc1 | 1.87% |
| O=C(c1ccccn1)c1ncc(C(F)(F)F)cc1Cl | 1.59% |
| Cc1cccc(NC(=O)N2CCCCCC2)c1C | 0.02% |
| CCn1c(SCC(C)=O)nc2sc3c(c2c1=O)CCCC3 | 10.1% (active) |
| COC[C@@H]1CCCN1c1ccc2c(c1)O[C@H](C)CCN(C1CC1)S2(=O)=O | -1.38% |
| COc1ccc(S[C@]2(C(=O)N(C)C)CC(=O)N(c3ccc(OC)cc3)[C@@H]2c2ccc(OC)cc2)cc1 | 3.67% |
| COc1ccc(CSc2nnc(-c3cccc(C)c3)n2C)cc1 | 1% |
| O=C(Nc1ccccc1)N1CCN(Cc2nc3ccccc3c(=O)[nH]2)CC1 | -0.51% |
| COc1ccc(NC(=O)c2ccccc2CC[N+](=O)[O-])cc1 | 0.81% |
| CC1CCN(c2ccc(C(=O)O)cc2NS(=O)(=O)c2ccc(Br)s2)CC1 | 2.88% |
| O=S1(=O)c2ccc(Br)cc2OC[C@H](Cc2ccccc2)N1Cc1cn(Cc2ccccc2)nn1 | 10.2% (active) |
| COc1cccc(CCNC(=O)COc2cccc3c2OC(C)(C)C3)c1 | 3.51% |
| CN(C)S(=O)(=O)c1cccc(NC(=O)COC(=O)C2(c3ccccc3F)CCCC2)c1 | 11.9% (active) |
| O=C(/C=C/c1c(Cl)cccc1Cl)NCc1ccccc1 | 3.49% |
| COC(=O)c1ccccc1-n1cc(COC(=O)NCCc2ccccc2)nn1 | -14.2% |
| C=CCNc1nc(N)c([N+](=O)[O-])c(NC2CCCCC2)n1 | 4.77% |
| O=C(Nc1ccc(C(F)(F)F)cc1)c1cccc(-n2cnnn2)c1 | -2.72% |
| COC(=O)[C@]12C[C@H](CC(=O)NCCc3ccccc3OC)C(=O)N(Cc3ccco3)C1=C[C@H](C(C)C)O[C@@H]2C1CC1 | -0.19% |
| COC(=O)c1ccc(C23CC4(C2)[C@H](CN(Cc2cccnc2)[C@@H]4c2ccccc2)C3c2ccc(Cl)nc2)cc1 (some centres not stated) | 2.06% |
| CCCCNC(=O)C[C@H]1C[C@@]2(C(=O)OC)C(=C[C@H](COCc3ccccc3)O[C@@H]2C)N(Cc2ccc(Cl)cc2Cl)C1=O | 2.69% |

| Compound | inhibition |
| --- | --- |
| Cc1cc(NC(=O)CN2C(=O)NC(CC(C)C)C2=O)no1 (configuration not stated) | 10.2% (active) |
| CCCCC(=O)N[C@@H]1CC[C@@]23CCCN2C(=O)CCC[C@H]3[C@H]1C | 0.85% |
| COc1ccc(C(N)c2csc(NC(=O)Nc3cccc(C(F)(F)F)c3)n2)cc1 (configuration not stated) | 14.7% (active) |
| C#CCN([C@H](C(=O)OC)C(C)CC)S(=O)(=O)c1ccccc1Br (some centres not stated) | -0.23% |
| CCn1c(SCC(=O)Nc2ccc(Br)cc2)nc2sc3c(c2c1=O)CCN(C)C3 | -70.8% |
| C=CC[C@@H](CC(=O)NCCO)C(=O)N[C@H](C)COC(=O)[C@@H](CC=C)CC(=O)OC(C)(C)C | 9.97% (active) |
| O=C(CCS(=O)(=O)c1ccccc1)Nc1ccc(Cl)c(Cl)c1 | -5.17% |
| CN[C@H]1C[C@H]2c3cc(N4CCOCC4)ccc3CCN2C[C@H]1[C@H](C)O | -7.18% |
| CN(C)S(=O)(=O)c1cccc(C(=O)OCC(=O)N2CCCC2=O)c1 | 1.6% |
| CC1Oc2ccccc2N(Cc2cccnc2)C1=O (configuration not stated) | 11% (active) |
| CSc1ccc(C#N)cc1NC(=O)c1ccc(Cl)cc1 | -1.63% |
| O=C(CNCCO)NC12CC3CC(CC(C3)C1)C2 | 9.27% |
| Cc1ccc(C(=O)C2CCN(CC(=O)NCCC(C)C)CC2)cc1 | -6.25% |
| O=C(NNC(=O)C1C2CCC(C2)C1C(=O)O)c1ccc(Cl)cc1 (configuration not stated) | 1.22% |
| C[C@H](C(=O)N(C)c1ccccc1)[C@@H](O)c1ccc2ccccc2c1 | 16.5% (active) |
| C=CCN1[C@@H](Cc2ccccc2)COc2cccc(N3CCSCC3)c2S1(=O)=O | 1.11% |
| COC(=O)c1cc(S(=O)(=O)N2CCN(c3ccccc3C)CC2)cn1C | -2.77% |
| Cc1cccc([C@@H]2[C@@H]3C(=O)N(Cc4ccccc4)C(=O)[C@@H]3[C@]3(Cc4ccc(Cl)cc4)C(=O)N(c4cccc(Cl)c4)C(=O)N23)c1 | 11.3% (active) |
| CC(C)CNC(=O)OCc1cn(Cc2ccc(F)cc2)nn1 | -0.35% |
| CCOC(=O)[C@]12CCCC3=C1N(CCC3)C(=O)[C@@H](CC(=O)NCC13CC4CC(CC(C4)C1)C3)C2 | 0.85% |
| CC(CCN1CCC(C(O)(c2ccccc2)c2ccccc2)CC1)Oc1ccc([N+](=O)[O-])cc1Cl (configuration not stated) | 6.49% |
